From PubChem BioAssay
The list is not random: actives were taken first. Their share in the collection is about 3.1%.
Vif-A3F inh = blocks the Vif interaction with APOBEC3F | HeLa A3F-eYFP + Vif (tagged APOBEC3F with the HIV-1 protein that degrades it), YFP fluorescence increase | Potency, µM (highest dose often 46.1 µM), for inactives: at the top dose activity, negative = active | 390,000 tested, 0.2% active; also: potency is read from the fitted curve at half-maximal effect; % of control where 0% means no effect; nearly all actives have a fitted effect of over 65% in size
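Fluorescence increase (Ex 488/Em 500-530) after overnight compound treatment at 37 deg C flags inhibition of Vif-driven A3F-eYFP loss in stable HeLa A3F-eYFP/Vif cells seeded overnight beforehand.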
PLK1 PBD inh = blocks phosphopeptide binding to human PLK1 polo-box domain; 360,000 tested, 2.8% active; P53350; AID 720504; Plk1 PBD binding of FITC phosphopeptide, fluorescence polarization; Potency, µM, without a hit: max response, negative = inhibition, hits mostly inhibitors; also: potency is read from the fitted curve at half-maximal effect; series mostly up to about 57 µM; % is scaled to controls: 0 for no effect and ±100 for the full control effect; nearly all actives have a fitted effect of over 65% in size
TSHR antagonist = antagonists of human thyroid stimulating hormone receptor; P16473; TSHR-expressing cells, TSH-stimulated cAMP HTRF, 2 h; stronger effect = lower value; activity change, negative = inhibition, % at 11.5 µM; 330,000 tested, 0.2% active; AID 504810;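 active = activity change below a set negative limit, meaning inhibition stronger than a set level, cut at about -70% in these data; inconclusive = activity change between two set negative limits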; also: % is scaled to controls: 0 for no effect and ±100 for the full control effect
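Competitive HTRF cAMP read-out (cryptate anti-cAMP antibody, cAMP-d2; 30 min, room temperature) in freshly harvested TSHR cells. Compounds added before TSH at EC80 (4nM final), followed by 2 hours' incubation at 37 deg C.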
Vif-A3G inh = inhibitors of Vif-APOBEC3G interaction; Q9HC16; HeLa A3G-eYFP + Vif (tagged APOBEC3G with the HIV-1 protein that degrades it), YFP fluorescence, overnight; Potency, µM (highest dose often 46.1 µM), inactives show top-dose activity, negative = active, usual class: inhibitors; 410,000 tested, 0.076% active; AID 602310; also: potency is read from the fitted curve at half-maximal effect; % is scaled to controls: 0 for no effect and ±100 for the full control effect; nearly all actives have a fitted effect of over 60% in size
Target sequence (Q9HC16 whole entry, looked up): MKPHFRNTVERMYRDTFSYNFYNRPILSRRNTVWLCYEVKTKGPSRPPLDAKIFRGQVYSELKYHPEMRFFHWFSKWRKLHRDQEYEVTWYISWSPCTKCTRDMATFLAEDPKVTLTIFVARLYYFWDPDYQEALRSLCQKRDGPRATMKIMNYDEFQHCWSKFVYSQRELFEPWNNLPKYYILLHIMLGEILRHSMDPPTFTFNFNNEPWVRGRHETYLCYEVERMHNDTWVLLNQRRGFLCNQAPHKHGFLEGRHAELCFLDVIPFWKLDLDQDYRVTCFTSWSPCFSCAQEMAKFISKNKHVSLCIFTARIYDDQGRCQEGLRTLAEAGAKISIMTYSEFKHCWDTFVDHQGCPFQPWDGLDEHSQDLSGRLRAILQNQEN
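HeLa cells stably expressing Vif and C-terminally eYFP-tagged A3G, seeded overnight at 37 deg C, then exposed to compound by pintool overnight at 37 deg C. Rise in yellow fluorescence (Ex 488/Em 500-530, Acumen) marks blocked Vif-driven A3G degradation.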
VDR inhibitor = inhibitors of human vitamin D receptor; Potency, µM, without a hit: max response, negative = inhibition, most hits filed as inhibitors; P11473; 400,000 tested, 0.93% active; VDR-SRC2-3 peptide fluorescence polarization, 2 h; AID 504847; also: potency is read from the fitted curve at half-maximal effect; % is scaled to controls: 0 for no effect and ±100 for the full control effect
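Fluorescence polarization assay of small-molecule disruption of VDR binding to coregulator peptide SRC2-3. Compounds and controls pin-transferred, then read after 2 h incubation at ambient room temperature.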
* = called active by the depositor; ? = inconclusive; / = not tested or not shown. Unless noted, calls follow the shape of the dose curve; as a rule, active = well fitted curve in the direction sought with a large enough effect; inconclusive = small, poorly fitted or top-dose-only effect, or another doubt; inactive = no such curve, though single readings can be large; an effect the other way counts as inactive or inconclusive.

SMILES	Vif-A3F inh	PLK1 PBD inh	TSHR antagonist	Vif-A3G inh	VDR inhibitor
O=C(O)c1ccc(N=NNc2cccc([N+](=O)[O-])c2)cc1	-0.3%	-7.6%	-1.1	-21.2%	4.3%
Cc1ccc(CSc2nc(-c3ccc(C(C)(C)C)cc3)nc3cc(=O)[nH]n23)cc1	2.5%	/	/	10µM*	3.4%
COc1ccc(/C=C(\C#N)C(=O)Nc2cc(S(=O)(=O)N3CCOCC3)ccc2N2CCCC2)cc1	8.8%	6.7µM*	-7.0	-12.3%	35.5µM*
COc1ccccc1-c1nccc(N2CCN(C)CC2)n1	/	/	/	/	10.6%
O=C(CSc1nc2c([nH]c3ccccc32)c(=O)n1-c1ccc(F)cc1)NC1CCCCC1	-6.9%	/	/	?	8.9%
Cc1nnc(SCC2=C(C(=O)O)N3C(=O)C(NC(=O)COc4ccccc4)C3SC2)s1 (stereo not given)	3.7%	18.9µM*	-6.5	0.3%	?
Cc1cc(N2CCN(c3ccccc3)CC2)nc2ccccc12	0.3%	2.4%	-13.3	-1.4%	22.4%
Cc1cccc(C)c1NC(=O)CCCCCNS(=O)(=O)c1ccccc1	3.8%	23.8µM*	1.9	-4.3%	-6.2%
O=C(COc1ccccc1F)Nc1cc(S(=O)(=O)Nc2cccc(Cl)c2)ccc1O	-0.6%	23.8µM*	-35.2	-5.9%	-18.6%
CCN(CC)S(=O)(=O)c1ccc(C)c(NC(=S)N2CCN(c3ccccn3)CC2)c1	1.1%	29.9µM*	-5.7	0.8%	-0.6%
COc1ccc(C(=O)NC(=S)NNC(=O)c2cccc(C)c2)cc1	-7.7%	?	/	-6.3%	-13.2%
Cc1noc(NS(=O)(=O)c2ccc(N/C=C\C(=O)c3ccc(Br)cc3)cc2)c1C	6.4%	26.7µM*	4.6	0.1%	-12.9%
CCn1c(=O)cc(OCC(=O)N2CCCC2)c2ccccc21	-0.9%	26.7µM*	6.3	-2.7%	-10.7%
Cc1noc(C)c1C(=O)OCC(=O)Nc1c(F)cccc1F	0.7%	8.44µM*	-6.3	-4.2%	50.1µM*
O=C(Nc1ccc(Cc2ccncc2)cc1)C1CCC(N2C(=O)C3C4C=CC(C5CC45)C3C2=O)CC1 (stereo not given)	2.2%	-4.7%	-23.3	-0.8%	4.1%
Cc1cc(NC(=S)N(Cc2ccc(Cl)cc2)Cc2ccc(C(=O)O)cc2)ccc1Cl	2.2%	29.9µM*	-7.0	-3.0%	-12.6%
COc1ccc(OC)c(C2=NS(=O)(=O)N(C)C(C(=O)Nc3ccc(C(C)=O)cc3)=C2)c1	4.4%	29.9µM*	-8.3	1.1%	-19.3%
Cc1c(NC(=O)/C(C#N)=C/c2ccc(-c3ccc(Cl)c(Cl)c3)o2)c(=O)n(-c2ccccc2)n1C	-2.4%	-26.2%	-13.6	-8.1%	-5.2%
CC(C)CC(=O)N1CCN(c2ccc([N+](=O)[O-])c(NCc3ccccc3)c2)CC1	-2.6%	21.2µM*	/	1.5%	-20.7%
Cc1cc(C(=O)N/N=C/C=C/c2ccccc2)n[nH]1	-17.2%	-1.9%	0.2	-0.5%	15.1%
Cc1ccc(S(=O)(=O)N2CC=C(C(=O)NC3CC3)CC2)cc1	0.7%	21.2µM*	-1.6	3.8%	-14.8%
NC(=S)NNC(=S)Nc1ccccc1	3.3%	?	-3.4	-5.2%	?
Cc1cc(Cl)n2c(nc3cc(F)c(F)cc32)c1C#N	-6.4%	?	-73.4*	?	15.8µM*
CCCCCCN(CCCCCC)c1ccc(/C=C/c2ccnc3ccccc23)cc1	/	/	/	-23.6%	/
O=C(CCNc1ccc(Br)cc1)c1cccc([N+](=O)[O-])c1	-8.0%	?	-6.7	-5.6%	89.1µM*
SMILES	Vif-A3F inh	PLK1 PBD inh	TSHR antagonist	Vif-A3G inh	VDR inhibitor
CCCCC/C=C\C\C=C/C=C/C=C/[C@@H](SCC(N)C(=O)NCC(=O)O)[C@@H](O)CCCC(=O)O (stereo not given in full)	/	/	/	/	-1.7%
CC1(C)CC(=O)C2=C(C1)NC(Nc1nc3ccccc3o1)=NC2c1ccccc1Cl (stereo not given)	/	/	/	0.7%	-5.4%
O=C1/C(=C/c2ccc([N+](=O)[O-])cc2)Oc2cc(O)ccc21	22.4µM*	0.8%	-32.4	-1.6%	-5.0%
CS(=O)(=O)N(CC(=O)NCc1ccc2c(c1)OCO2)Cc1ccccc1	-10.5%	8.44µM*	1.8	-5.5%	?
COc1ccc(OC)c(N2C(=O)[C@@H]3C(c4ccccc4Cl)=NO[C@@H]3C2=O)c1	-1.9%	18.9µM*	1.9	-1.6%	-2.1%
CCn1c(SCC(=O)c2cc(OC)ccc2OC)nc2c1c(=O)n(C)c(=O)n2C	/	/	0.2	/	/
